HCMV antiviral: human cytomegalovirus inhibition. HFF cells, HCMV-luciferase reporter, 72 h; stronger effect = lower value. activity change, negative = inhibition, % at 57.5 µM. 410,000 tested, 4.5% active; in the data active = activity change below about -60%; inconclusive = no clear call, values can overlap the other calls; inactive = above about -39%
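Steps: HFFs plated, 16 h 37C; compounds added; HCMV-luciferase added to MOI 1 PFU/cell; 72 h 37C; OneGlo reagent, 5 min room temperature; luminescence read, normalized to controls.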
FMDV antiviral: blocks foot and mouth disease virus. FMDV antiviral cell-based qHTS. Potency, µM (doses to about 57.9 µM), inactives show at the top dose activity change, negative = inhibition, most hits filed as inhibitors. 410,000 tested, 1.2% active. AID 1159524; calls by dose curve; tested in HEK293T cells; note: read-out not given here; potency is the fitted concentration of half-maximal effect; nearly all actives have a fitted effect of over 45% in size
VACV mCherry inh: inhibitors of vaccinia virus infection (mCherry reporter signal). Vaccinia virus mCherry reporter infection, fluorescence. Potency, µM (series often up to 36.5 µM), for inactives: at the highest dose activity change, negative = inhibition, most hits filed as inhibitors. 310,000 tested, 0.63% active; calls by dose curve; tested in A549 cells; note: potency is the fitted concentration of half-maximal effect; nearly all actives have a fitted effect of over 35% in size
Marburg entry inh: blocks Marburg virus binding to or entry into cells; Marburg virus pseudotyped entry inhibition, cell reporter; Potency, µM (highest dose often 37.8 µM), inactives show at the highest dose activity change, negative = inhibition, actives largely listed as inhibitors; 300,000 tested, 1.8% active; AID 540276; calls by dose curve; tested in HEK293 cells; note: potency is the fitted concentration of half-maximal effect
Vaccinia Venus: inhibitors of vaccinia virus (Venus reporter); Vaccinia virus Venus reporter expression, fluorescence; Potency, µM (top dose mostly 36.5 µM), for the others: at the top dose activity change, negative = inhibition, actives largely listed as inhibitors; 330,000 tested, 0.46% active; calls by dose curve; tested in A549 cells; note: potency is the fitted concentration of half-maximal effect; nearly all actives have a fitted effect of over 30% in size
LASV entry inh: inhibitors of Lassa virus binding or cell entry; Lassa virus pseudotype entry inhibition, cell reporter; Potency, µM (top dose mostly 37.9 µM), for the others: at the top dose activity change, negative = inhibition, actives largely listed as inhibitors; AID 540256; 300,000 tested, 1.2% active; calls by dose curve; tested in HEK293 cells; note: potency is the fitted concentration of half-maximal effect; nearly all actives have a fitted effect of over 50% in size
* hit, by the source's call; i = inactive; ? = inconclusive; . = no result shown; ! = not active in a repeat; [ ] = another dose, or the depositor's remark. In the library only some 6.5% were active in any assay of this set; here they are far more common. % is set by controls: 0 for no effect and ±100 for the full control effect.

SMILES	HCMV antiviral	FMDV antiviral	VACV mCherry inh	Marburg entry inh	Vaccinia Venus	LASV entry inh
COc1ccccc1-c1cc(NC=O)c2ncc(-c3cccc(C(C)=O)c3)n2c1	59	-27%	7.9µM*	.	?	.
O=C(C(=O)N1CCC(c2ccccc2)CC1)c1ccc(F)c(F)c1	-62*	10%	?	.	-5%	.
COCCNc1nc(NCc2ccc(NC(C)=O)cc2)c2sc(-c3ccccc3)cc2n1	-98*	-7%	?	.	11µM*	.
O=C(c1ccc(Cn2cnnn2)cc1)N1CCOc2ccc(C(O)C3CCCCC3)cc2C1 (configuration not stated)	.	-25%	-18%	.	-8%	.
Cc1ccc(NC(=O)c2noc3c2CCCCC3)cc1	72	-33%	.	?	.	15µM*
CCC(CC)C(=O)c1c[nH]c(C(=O)NCc2cccs2)c1	5	12%	i	-13%[46.1 µM]	-7%	2.5µM*
Fc1ccc(F)c(Nc2c3c(nc4ccc(Cl)cc24)CCC3)c1	-69*	?	-17%	?	-4%	-7%[46.1 µM]
CCCN(CC1CC1)C(=O)CSc1ncnc2sc(C)c(C)c12	-83*	?	-11%	2%	-16%	-6%
N#CC1=C(N)OC(c2ccccc2)=C(C#N)C1c1ccc2c(c1)OCO2 (configuration not stated)	47	-2%	.	12%	.	-1%
CC(C)c1ccc(/C=C/C(=O)Nc2nc3ccc([N+](=O)[O-])cc3s2)cc1	?	4%	.	3%	.	5%
CCOC(=O)C(C)NC(=O)c1c(C)oc2ncn(CC(C)C)c(=O)c12 (configuration not stated)	5	6%	-13%	.	-4%	23%[46.1 µM]
COC(=O)[C@@H]1[C@@H](c2cccc(C(F)(F)F)c2)NC(=O)N(Cc2ccccc2)[C@@H]1C	.	.	.	-19%[14.2 µM]	.	.
CN1C(=O)C(=Cc2cn(CC(=O)N3CCCC3)c3ccccc23)C(=O)N(C)C1=O	-5	23%	-9%	1%[46.1 µM]	11%	1%[46.1 µM]
CCOc1cc(NC(=S)Nc2ccccc2)c(OCC)cc1NC(=O)c1ccc(OC)cc1	-66*	8%	.	?	.	?
CCOC(=O)C1=C(O)c2ccccc2C(=O)/C1=C\c1ccc(C)cc1	.	28µM*	448%	?	i	?
COc1ccc2c(O)c(-c3c(C)cc(C)cc3C)c(=O)[nH]c2c1	-63*	-17%	-17%	1%[14.2 µM]	4%	-7%
COc1ccc(NC(=O)c2oc3ccccc3c2NC(=O)Cc2cccs2)cc1	-4	8%	i	3%[46.1 µM]	-19%	5%[46.1 µM]
Cc1ccc2c(c1)C(=O)C(=O)N2Cc1ccc(OCCC(C)C)cc1	-95*	-19%	-16%	-12%[46.1 µM]	-8%	1%[46.1 µM]
CCOC(=O)Nc1ccc2c(CN(C)Cc3ccc(F)cc3)cc(=O)oc2c1	-92*	12%	10%	21%[46.1 µM]	11%	.
C/C(=N\Nc1ncnc2sc(C)c(C)c12)c1ccccn1	-102*	17%	5µM*	3.2µM*	-21%	?
O=[N+]([O-])c1cccc(/C=N/Nc2nc(N3CCOCC3)nc(N3CCOCC3)n2)c1	-93*	-21%	-3%	?	5%	-1%
Cc1ccc2nc(-c3ccc(NC(=S)NC4CC(C)(C)NC(C)(C)C4)cc3)sc2c1	-102*	63%	-6%	?	-20%	?
O=C(NCCCc1ccccc1)c1nn(-c2ccccc2F)nc1CO	-61*	?	-8%	10%[46.1 µM]	-16%	?
Cn1cc(CCCC(=O)NCc2ccccc2Cl)c2ccccc21	62	21%	-9%	.	-10%	21%[46.1 µM]
CCOP(=O)(OCC)c1cccc(OP(=O)(c2cccc([N+](=O)[O-])c2)c2cccc([N+](=O)[O-])c2)c1	64	-7%	i[7.34 µM]	1%[46.1 µM]	-3%[7.34 µM]	-12%
SMILES	HCMV antiviral	FMDV antiviral	VACV mCherry inh	Marburg entry inh	Vaccinia Venus	LASV entry inh
CCOC(=O)C1(Cc2cccc(OC)c2)CCN(Cc2cccc(OC)c2O)CC1	-73*	25µM*	-22%	?	-10%	?
O=c1[nH]c2ccccc2n1C1CCN(C(c2ccccc2OC(F)(F)F)c2nnnn2-c2ccc3c(c2)OCCO3)CC1 (configuration not stated)	-106*	?	?	.	?	.
Oc1c(C(Nc2ccccn2)c2cccnc2)cc(Cl)c2cccnc12 (configuration not stated)	2	-25%	?	?	?	?
Cc1ccc(C(=O)N2CCN(Cc3cc(=O)n4nc(-c5ccccc5)sc4n3)CC2)cc1	-14	-9%	-9%	.	-11%	9%[46.1 µM]
Cc1cccc(-c2nc3c4ccccc4n(CC(=O)Nc4cccc(F)c4)c(=O)n3n2)c1	72	-8%	-17%	.	-14%	-13%[46.1 µM]
CCOC(=O)c1cc(-c2ccccc2)n(-c2cccc(C(=O)Nc3cccc(C)c3)c2)c1C	12	-13%	-24%	.	-11%	6%[46.1 µM]
O=C(NCc1ccccc1F)C1CCCN(S(=O)(=O)c2ccc(-n3cnnn3)cc2)C1 (configuration not stated)	-77*	?	i	8%[46.1 µM]	-17%	-16%
O=C(Nc1ccccc1)c1ccc(Br)c(S(=O)(=O)N2CCCCC2)c1	0	14µM*	-17%	.	-23%	?
C=CCOC(=O)C(C(C)=O)C(NC(=O)OC)c1cccc(F)c1 (configuration not stated)	.	.	.	12%[14.2 µM]	.	.
Cc1[nH]c2ccccc2c1C(=O)CSc1nc2cc(S(=O)(=O)N3CCCCC3)ccc2o1	-39	-27%	.	7.3µM*	.	?
CCOC(=O)c1cc(S(=O)(=O)N2CCc3ccccc32)cn1C	-39	-3%	.	.	.	.
COCCCNC(=O)C[C@H]1C[C@H](C(=O)N2CCCCC2)[C@@]2(CCc3ccccc3)c3[nH]c4cc(-c5ccco5)ccc4c3CCN2C1=O	-28	-15%	-26%	.	?	.
Cc1cc(NC(=O)CCN2C(=O)C3C4CCC(C4)C3C2=O)c(C)cc1Br (configuration not stated)	-107*	?	.	2%	.	1%
O=C(NCC(c1cccnc1)N1CCc2ccccc21)c1cccc(Br)c1 (configuration not stated)	-39	0%	-15%	.	-6%	?
CC(=O)c1ccc2c3c(cccc13)CC2	13	-5%	i	17%[46.1 µM]	-9%	-2%
O=c1c2ccccc2nc(/C=C\c2ccccc2[N+](=O)[O-])n1-c1ccccc1O	0	?	?	?	?	7.9µM*
CSc1c(CC(=O)Nc2ccccc2)n(C)c2ccccc12	-37	-3%	.	.	.	.
